ChEMBL document CHEMBL3988442, “University of Dundee, Small-Polar-MMV Screening Library” (2021)
The campaign covered roughly 48,000 compounds. About 13,000 (27%) showed an effect of 50% or more. The list shows a part of the results.

What follows are compounds tested on Wolbachia pipientis (assay: Anti-Wolbachia Cell-Based Screen). Details: 5 µM.
Assay type: functional
Parameters: scale not given: in the data most compounds retested in dose-response had high values

Row | SMILES | Percent Effect [%]
1 | c1cc(-c2nccn2CCc2nc3c(s2)CCC3)ccn1 | 7.441
2 | CCN(Cc1ccc(C#N)cc1F)C(=O)CN(C)CC(N)=O | -8.702
3 | O=C(Nc1cccnc1)[C@H]1CO[C@H]2CCN(c3ncc(F)cn3)C[C@H]2C1.O=C(O)C(F)(F)F.O=C(O)C(F)(F)F | -5.908
4 | COCC1(CNC(=O)Nc2cc(F)ccc2OC)CCCC1 | -0.947
5 | CC(C)C(=O)N1CC2(CCN(CC(C)(C)C)CC2)C1.O=C(O)C(F)(F)F | -18.04
6 | CCn1c(C)nnc1CN(C)C1CCN(CCOc2ccccc2)C1 (configuration not stated) | 149.5
7 | CCC(CO)N(Cc1cccc(-n2cccn2)c1)Cc1cccs1 (configuration not stated) | 3.193
8 | CC(NC(=O)NCCS(C)(=O)=O)c1ccc2c(c1)CCC(=O)N2 (configuration not stated) | 98.04
9 | O=C(O)C(F)(F)F.O=C(O)[C@]12CCCN(Cc3ccsc3)C[C@H]1CN(c1ncccn1)C2 | 0.06928
10 | COc1ccccc1CN1CCN(CCN2CCOC2=O)CC1 | -7.896
11 | Cc1nc(CN(C)C2CCN(Cc3cccc4cccnc34)C2)no1 (configuration not stated) | 89.88
12 | CSCc1ccc(N2CCC(C(O)Cc3ccccc3)CC2)nc1 (configuration not stated) | 26.16
13 | CN(C(=O)C1CCCCC1)[C@@H]1CCC[C@@H](N2CCOCC2)[C@@H]1O | 5.741
14 | CS(=O)(=O)c1cccc(S(=O)(=O)NCCCN2CCNC(=O)C2)c1 | 4.336
15 | CCCNC(=O)N1CCC(Oc2cc(C)ccc2F)(C(=O)O)CC1 | -9.891
16 | CC(=O)N1CCC(c2cc(C(F)(F)F)n3ccnc3n2)CC1 | 1.424
17 | CC(=O)NCC(=O)N1CCC2(CC1)NC(=O)CC2c1cnn(C)c1 (configuration not stated) | 117.4
18 | CCCN1CCCC1c1nc(Cc2ccc(F)cc2)no1 (configuration not stated) | -11.63
19 | O=S(=O)(Nc1ccon1)c1cc(Cl)cc2c1OCC2 | 4.815
20 | CNC(=O)CNC1CC2(CCN(c3ncccn3)CC2)c2ccccc21.O=C(O)C(F)(F)F.O=C(O)C(F)(F)F (configuration not stated) | -16.8
21 | O=C(O)C(F)(F)F.c1cncc(COC2COC3(CCN(c4cnccn4)CC3)C2)c1 (configuration not stated) | 8.045
22 | CCc1ncnc2c1CCN(c1ncc(F)cn1)CC2 | -14.13
23 | COC(=O)c1cc(C(=O)N2CCCCCC2)n(-c2ccccc2)n1 | -9.69
24 | Cc1nc(CCNC(=O)C2CC(=O)N(C(C)(C)C)C2)sc1Cl (configuration not stated) | -46.08
25 | O=C(c1ccno1)N1CCC2(CC1)C(=O)Nc1ccccc12 | 0.1339
26 | CS(=O)(=O)c1cc(Cl)cnc1C1CCCN(C(=O)C2CCOCC2)C1 (configuration not stated) | 120.4
27 | Cn1cccc1C(O)CNC(=O)COc1ccccc1F (configuration not stated) | -2.595
